Read-out in test [1]: Tissue Factor, F3 (gene 2152)
Briefly: BSK_CASM3C_TissueFactor: BioMAP Diversity Plus: CASM3C Assay for Tissue Factor Biomarker Activity (AID 2283052).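 Note: cell surface tissue factor protein level read by ELISA.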 The settings on record: primary human coronary artery smooth muscle cells; actives raise or lower the signal.

Read-out in test [2]: Interferon-gamma inducible Protein 10 (IP10), CXCL10 (gene 3627)
The experiment in a line: BSK_hDFCGF_IP10: BioMAP Diversity Plus: hDFCGF Assay for Interferon-gamma inducible Protein 10 (IP10) Biomarker Activity (AID 2283053). The settings on record: primary human foreskin fibroblasts; actives raise or lower the signal. A digest of the protocol:
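ELISA read-out of IP-10 (CXCL10) from primary human skin fibroblasts, 24 h after compound addition. Gain or loss of signal versus DMSO baseline, bidirectional curve fitting.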

Read-out in test [3]: Urokinase-type plasminogen activator receptor (uPAR), PLAUR (gene 5329)
The experiment in a line: BSK_CASM3C_uPAR: BioMAP Diversity Plus: CASM3C Assay for Urokinase-type plasminogen activator receptor (uPAR) Biomarker Activity (AID 2283054).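 Note: cell-surface uPAR protein level quantified by ELISA.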 The settings on record: primary human coronary artery smooth muscle cells; actives raise or lower the signal.

Read-out in test [4]: Vascular cell adhesion molecule 1 (VCAM1), VCAM1 (gene 7412)
The experiment in a line: BSK_CASM3C_VCAM1: BioMAP Diversity Plus: CASM3C Assay for Vascular cell adhesion molecule 1 (VCAM1) Biomarker Activity (AID 2283055).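 Note: VCAM-1 protein level quantified by ELISA on the cells.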 The settings on record: primary human coronary artery smooth muscle cells; actives raise or lower the signal.

Read-out in test [5]: Collagen III, COL3A1 (gene 1281)
Briefly: BSK_hDFCGF_CollagenIII: BioMAP Diversity Plus: hDFCGF Assay for Collagen III Biomarker Activity (AID 2283056). Conditions: primary human foreskin fibroblasts; actives raise or lower the signal. The gist of the method:
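Response relative to DMSO, fitted in both directions, reflects ELISA-measured collagen III in human primary skin fibroblasts 24 h after compound addition.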

Read-out in test [6]: Epidermal growth factor receptor (EGFR), EGFR (gene 1956)
The experiment in a line: BSK_hDFCGF_EGFR: BioMAP Diversity Plus: hDFCGF Assay for Epidermal growth factor receptor (EGFR) Biomarker Activity (AID 2283057). Conditions: primary human foreskin fibroblasts; actives raise or lower the signal. The gist of the method:
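ELISA readout of EGFR on human dermal fibroblasts (primary foreskin cells), 24 h post-dosing; bidirectional curve fit vs DMSO baseline, gain or loss of signal scored.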

Read-out in test [7]: Interleukin-8 (IL8), CXCL8 (gene 3576)
The experiment in a line: BSK_hDFCGF_IL8: BioMAP Diversity Plus: hDFCGF Assay for Interleukin-8 (IL8) Biomarker Activity (AID 2283058). The settings on record: primary human foreskin fibroblasts; actives raise or lower the signal. The gist of the method:
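Fibroblast monolayers (human foreskin, hDFCGF) received test chemical for 24 h before ELISA detection of IL-8; either increases or decreases relative to DMSO count as activity.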

Test [8] can be described thus: BSK_hDFCGF_Proliferation: Cell Proliferation Assessment in the BioMAP Diversity Plus: hDFCGF Assay (AID 2283059).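 Note: curves fitted for both rise and fall of signal versus DMSO baseline.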 The settings on record: primary human foreskin fibroblasts. The gist of the method:
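Total protein read at 560 nm after 0.1% SRB staining of TCA-fixed human skin fibroblasts, […]. Activity is fitted in both directions relative to DMSO as baseline.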

Read-out in test [9]: Macrophage colony-stimulating factor (MCSF), CSF1 (gene 1435)
The experiment in a line: BSK_hDFCGF_MCSF: BioMAP Diversity Plus: hDFCGF Assay for Macrophage colony-stimulating factor (MCSF) Biomarker Activity (AID 2283060). Conditions: primary human foreskin fibroblasts; actives raise or lower the signal. The gist of the method: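 fibroblasts (human foreskin, primary), 24 h post-dose; M-CSF by ELISA; bidirectional fit, DMSO = baseline.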

Test [10] in a line: BSK_hDFCGF_SRB: Viability Assessment in the BioMAP Diversity Plus: hDFCGF Assay (AID 2283061).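 Note: cells exposed to compound for 24 h before the read.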 The settings on record: primary human foreskin fibroblasts. The gist of the method: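 SRB-based viability read on primary human skin fibroblasts at 24 h: TCA fixation, 0.1% dye, 560 nm. Gain or loss of signal is fitted against the DMSO negative control.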

Each structure is given as a SMILES string. Activity calls are given as the source filed them. Rule for the calls: active = hit-call score of the fitted dose curve at least 0.9, where 1 is the maximum; inactive = score below 0.9.

For orientation: AC50 means the concentration at which the activity in the assay is half-maximal. Turning to `CCC(C)(C)C(=O)O[C@H]1C[C@@H](C)C=C2C=C[C@H](C)[C@H](CC[C@@H]3C[C@@H](O)CC(=O)O3)[C@H]21`, the AC50 in test [1] is 3.97 µM (active); in [2], 31.4 µM (active); in test [3] it was 29.2 µM (active); in test [4], 29.8 µM (active); in test [5], 33.3 µM (active); in test [7], 29.5 µM (active). Further, the AC50 in [8] was 13.9 µM (active); in [9], 26.3 µM (active); in [10] it was 25.8 µM (active). The result in test [6] was inactive.

`C1=CCCC=CCCC=CCC1`: the outcome in [1], in [2], in [3], in test [4], in [5] and in test [6] was inactive. Also, the outcome in [7], in test [8], in [9] and in [10] was inactive.

In the case of `Fc1ccccc1[C@@H](F)COC1CCC(Nc2ncnc3[nH]ncc23)CC1` (some centres undefined), the outcome in test [1], in test [2], in [5], in test [6], in test [7] and in test [9] was inactive. For the same molecule, the result in test [10] was inactive. Moreover, the values for the AC50 in test [3], in test [4] and in test [8] were 9.15 µM (active), 7.56 µM (active) and 10.3 µM (active), respectively.

On to `CCOCCO`, for which the outcome in test [1], in test [2], in test [3], in test [4], in test [5] and in test [6] was inactive. The outcome in [7], in test [8], in test [9] and in test [10] was inactive.

In the case of `C=CC(=C)CCC=C(C)C`, the outcome in [1], in test [2], in test [3], in [4], in [5] and in test [6] was inactive. Also, the outcome in test [7], in test [8], in test [9] and in [10] was inactive.

Take `CCCCCCCCO`: the result in [1], in [2], in [3], in test [4], in test [5] and in test [6] was inactive. Also, the result in [7], in test [8] and in [9] was inactive.

Turning to `CC(=O)OC[C@H]1O[C@@](COC(C)=O)(O[C@H]2O[C@H](COC(C)=O)[C@@H](OC(C)=O)[C@H](OC(C)=O)[C@H]2OC(C)=O)[C@@H](OC(C)=O)[C@@H]1OC(C)=O`, the result in test [1], in test [2], in test [3], in [4], in test [5] and in test [6] was inactive. Also, the outcome in [7], in test [8] and in test [9] was inactive.

With `COC(=O)c1c(Cl)c(Cl)c(C(=O)OC)c(Cl)c1Cl`, the outcome in [1], in [2], in test [3], in test [4], in [5] and in test [6] was inactive. The result in test [7], in test [8] and in test [9] was inactive.

Turning to `CC(=O)OCCC(C)C`, the result in test [1], in test [2], in test [3], in [4], in test [5] and in [6] was inactive. Besides, the result in test [7], in [8], in test [9] and in [10] was inactive.

In the case of `Cc1c(-c2cccnc2)c2ccccc2n1CCCCC(=O)O`, the outcome in test [1], in test [2], in [3], in test [4], in test [5] and in test [6] was inactive. Moreover, the outcome in test [7], in test [8], in [9] and in test [10] was inactive.

As to `CC(C)c1cccc(C(C)C)c1N1C(=O)c2ccc(O)cc2C1=O`, the result in [1], in [5], in [6] and in [7] was inactive. Besides, the AC50 in test [2] is 27.9 µM (active); in test [3] it was 20 µM (active); in [4], 16.9 µM (active); in test [8], 9.91 µM (active); in test [9], 14.7 µM (active).

Regarding `CCN(C(=O)c1cc(C)cc(OC[C@H](C)Nc2ccncc2)c1)C(C)C`, the result in test [1], in test [2], in test [3], in [4], in test [5] and in [6] was inactive. In addition, the outcome in test [7], in test [8] and in test [9] was inactive.

For `CC(C)=CCCC(C)=CC=O`, the outcome in test [1], in test [2], in test [3], in [4], in test [5] and in test [6] was inactive. The result in test [7], in test [9] and in test [10] was inactive. Besides, the half-maximal activity concentration (AC50) in [8] was 28.1 µM (active).

In the case of `Cc1ccc(O)cc1`, the result in test [1], in test [2], in test [4], in test [5], in test [6] and in test [7] was inactive. The result in [8], in test [9] and in test [10] was inactive. Besides, in test [3], the AC50 was 4.24 µM (active).

As to `CC[C@H](C)C(=O)O[C@H]1C[C@@H](C)C=C2C=C[C@H](C)[C@H](CC[C@@H]3C[C@@H](O)CC(=O)O3)[C@H]21`, the outcome in test [1], in [3] and in test [4] was inactive. Moreover, the AC50 was 35.3 µM (active) in test [2]; 29.8 µM (active) in test [5]; 33.8 µM (active) in [7]; 13.5 µM (active) in test [8]; 27.6 µM (active) in test [9]; 32.2 µM (active) in test [10].

For `O=P(OC(CCl)CCl)(OC(CCl)CCl)OC(CCl)CCl`, the result in test [1], in test [2], in [3], in test [4], in test [6] and in test [7] was inactive. The outcome in test [9] and in test [10] was inactive. Besides, the AC50 was 12 µM (active) in test [5] and 16.2 µM (active) in [8].

In the case of `O=C(CCCCCCCCc1cccnc1)N1CCC(C=C(c2ccccc2)c2ccccc2)CC1`, the result in test [1] and in [6] was inactive. Also, the AC50 in test [2] is 9 µM (active); in test [3] it was 39.2 µM (active); in test [4], 37.9 µM (active); in [5] it was 4.91 µM (active); in test [7] it was 10.7 µM (active); in test [8], 5.65 µM (active). Moreover, the figures for the AC50 in test [9] and in test [10] were 7.88 µM (active) and 7.83 µM (active), respectively.

Turning to `CCCCCCCCCCCCc1ccccc1`, the result in test [1], in test [2], in test [3], in [4], in [5] and in test [6] was inactive. Moreover, the result in test [7], in test [8], in test [9] and in test [10] was inactive.

In the case of `C=CCCCCCCCCC(=O)O`, the result in [1], in test [2], in [3], in test [4], in test [5] and in [6] was inactive. Moreover, the result in [7], in [8], in [9] and in test [10] was inactive.

Regarding `COC(=O)c1ccccc1O`, the result in test [1], in [2], in test [3], in [4], in test [5] and in test [6] was inactive. In addition, the outcome in [7], in test [8], in [9] and in test [10] was inactive.

Regarding `CCn1nc(Cc2ccccc2)cc1C1CCN(C[C@H]2C[C@H](N(C)[C@@H](C(=O)O)C(C)C)C[C@@H]2c2cccc(F)c2)CC1`, the result in [1], in test [2], in test [3], in test [4], in test [5] and in test [6] was inactive. In addition, the outcome in test [7], in test [9] and in test [10] was inactive. In test [8], the AC50 is 12.9 µM (active).

`CCOC(=O)CC(CC(=O)OCC)(OC(C)=O)C(=O)OCC`: the result in [1], in [2], in test [3], in [4], in test [5] and in test [6] was inactive. For the same molecule, the outcome in test [7], in test [8], in test [9] and in test [10] was inactive.

The values above are taken from PubChem BioAssay (EPA / NIEHS).
